Measured values reported in PubChem BioAssay.
Calls of active or inactive are those of the source. Unless noted, how the calls were made is not given here.

Legend:
[1] = test system: Wnt5a (protein binding on small-molecule microarray); assay: small molecules binding Wnt5a protein – biophysical, small-molecule microarray, 635/667 nm fluorescence, primary screen (AID 1142); settings: 635 nm fluorescence, higher = more signal;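 further: fluorescence read at 667 nm with signal to noise per printed feature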
[2] = ATP-based viability of Huh7 replicon cells – cell-based, CellTiter-Glo luminescence, basal, 48 h, cytotoxicity control for HCV replication inhibitor project, primary screen (AID 1143); settings: higher = more signal, called active from +8 up or from −8 down;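 further: Huh7 hepatoma cells carrying a hepatitis C replication reporter with no stimulus; test concentration not given here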
[3] = Pseudomonas biofilm growth suppression – PAO1 strain, BacTiter-Glo luminescence, LB-PBS, primary screen (AID 1144); settings: P. aeruginosa PAO1 biofilm, 12 h, higher = more signal
[4] = basal CRE-LacZ reporter activity in PC12 – cell-based, unstimulated, primary screen (AID 1145); settings: no forskolin, luminescence, 4.5 h, higher = more signal, called active from +8 up or from −8 down
[5] = forskolin-driven CRE-LacZ activity in PC12 – cell-based, CRE-LacZ reporter, forskolin-stimulated, primary screen (AID 1146); settings: luminescence, 4.5 h, higher = more signal, called active from +8 up or from −8 down;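 further: PC12 cells with 6xCRE LacZ reporter stimulated by forskolin 10 µM; beta-galactosidase reporter signal reflecting CREB driven transcription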
[6] = biological target: Streptavidin (Streptomyces avidinii) (UniProt P22629); assay: compounds binding control protein streptavidin – biophysical, small-molecule microarray, 635/667 nm fluorescence, artefact control for SMM compound annotation, primary screen (AID 1147); settings: higher = more signal;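 further: signal reflects streptavidin binding to arrayed compounds as a control protein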
Sequence of Streptavidin (Streptomyces avidinii) (P22629 whole entry, looked up): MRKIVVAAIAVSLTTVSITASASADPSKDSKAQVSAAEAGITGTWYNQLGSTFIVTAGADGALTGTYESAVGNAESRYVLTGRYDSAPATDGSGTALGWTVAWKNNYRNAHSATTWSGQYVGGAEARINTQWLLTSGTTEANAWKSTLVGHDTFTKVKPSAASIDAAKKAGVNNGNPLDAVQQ

[7] = probe aInhba binding on compound microarray – biochemical, small-molecule microarray, 635/667 nm fluorescence, primary screen (AID 1148); settings: higher = more signal;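 further: score merges 667nm spot fluorescence with signal-to-noise for antibody binding to printed compounds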
Torsin-1A (Homo sapiens) [8] = biological target: Torsin-1A (Homo sapiens) (UniProt O14656); assay: TOR1A wild-type binding on microarray – cell lysate, small-molecule microarray, lysate, 635/667 nm, primary screen (AID 1149); settings: COS7 hTOR1A-WT lysate, 635 nm fluorescence, higher = more signal
Sequence of Torsin-1A (Homo sapiens) (O14656 whole entry, looked up): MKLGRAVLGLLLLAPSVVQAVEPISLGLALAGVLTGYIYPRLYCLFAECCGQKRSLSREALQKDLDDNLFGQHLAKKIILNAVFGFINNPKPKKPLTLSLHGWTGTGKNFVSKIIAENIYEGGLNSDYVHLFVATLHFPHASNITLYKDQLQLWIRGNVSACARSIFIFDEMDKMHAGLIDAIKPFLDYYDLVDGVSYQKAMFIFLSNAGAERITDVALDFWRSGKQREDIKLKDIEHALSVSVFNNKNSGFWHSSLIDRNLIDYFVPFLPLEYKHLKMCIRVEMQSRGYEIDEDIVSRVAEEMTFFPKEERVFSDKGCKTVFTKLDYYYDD

Torsin-1A (Homo sapiens) [9] = biological target: Torsin-1A (Homo sapiens) (UniProt O14656); assay: torsin A mutant lysate binding on microarrays – cell lysate, small-molecule microarray, COS7 lysate, 635/667 nm fluorescence, primary screen (AID 1150); settings: COS7 hTOR1A mutant lysate, 635 nm fluorescence, higher = more signal;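 further: score pools 667 nm emission and signal to noise measuring lysate protein binding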
[10] = test system: Sonic hedgehog protein (Shh); assay: Sonic hedgehog microarray binding compounds – biochemical, small-molecule microarray, 635/667 nm fluorescence, primary screen (AID 1151); settings: 635 nm fluorescence, higher = more signal;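 further: Shh protein binding to compounds spotted on small-molecule microarray slides; score combines spot fluorescence intensity with signal-to-noise across triplicate slides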
[11] = optical density shifts of acrAB sulA E. coli – strain DRC41, OD650, 48 h, E. coli filamentation inducer project, primary screen (AID 1152); settings: higher = more signal, called active from +8 up or from −8 down;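 further: E. coli MC1000 strain DRC41 lacking acrAB efflux pump and sulA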
[12] = probe aLefty1 binding on compound microarray – biochemical, small-molecule microarray, 635/667 nm fluorescence, primary screen (AID 1153); settings: higher = more signal;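 further: score merges spot fluorescence with signal-to-noise ratio from the scanned slide images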
[13] = plasmodial surface anion channel blockers, osmotic lysis – cell-based, P. falciparum Indochina, OD700, 1 h, primary screen (AID 1154); settings: P. falciparum Indochina infected RBC osmotic lysis, higher = more signal, called active from +8 up or from −8 down
[14] = plasmodial surface anion channel blockers, osmotic lysis – cell-based, P. falciparum Indochina, OD700, 2 h, primary screen (AID 1155);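 further: lysis reports solute entry through the parasite surface anion channel PSAC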; settings: P. falciparum Indochina infected erythrocytes, higher = more signal, called active from +8 up or from −8 down
[15] = changes in parasitized red cell lysis, either direction – P. falciparum Indochina, OD700, 3 h, PSAC antagonist project, primary screen (AID 1156); settings: P. falciparum-infected erythrocytes, osmotic lysis, higher = more signal, called active from +8 up or from −8 down
[16] = plasmodial surface anion channel blockers, osmotic lysis – cell-based, P. falciparum Indochina, OD700, 18 h, primary screen (AID 1157); settings: P. falciparum Indochina infected erythrocytes, osmotic lysis OD700, 18 h; higher = more signal, called active from +8 up or from −8 down
[17] = S6 kinase pathway phospho-S6 level changes – cell-based, A549, cytoblot, luminescence, serum-stimulated, primary screen (AID 1158); settings: 5 h, higher = more signal;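 further: serum-stimulated A549 lung adenocarcinoma cells; signal is phosphorylated S6 detected by cytoblot immunostaining with HRP secondary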
[18] = biological target: NADPH oxidase 2 (Homo sapiens) (UniProt P04839); assay: compounds shifting NOX2 Amplex Red fluorescence – cell-based, HEK293-NOX2, PMA-stimulated, NOX inhibitor project, primary screen (AID 1159); settings: 45 min, higher = more signal, called active from +8 up or from −8 down; further: test concentration not given here
Sequence of NADPH oxidase 2 (Homo sapiens) (P04839 whole entry, looked up): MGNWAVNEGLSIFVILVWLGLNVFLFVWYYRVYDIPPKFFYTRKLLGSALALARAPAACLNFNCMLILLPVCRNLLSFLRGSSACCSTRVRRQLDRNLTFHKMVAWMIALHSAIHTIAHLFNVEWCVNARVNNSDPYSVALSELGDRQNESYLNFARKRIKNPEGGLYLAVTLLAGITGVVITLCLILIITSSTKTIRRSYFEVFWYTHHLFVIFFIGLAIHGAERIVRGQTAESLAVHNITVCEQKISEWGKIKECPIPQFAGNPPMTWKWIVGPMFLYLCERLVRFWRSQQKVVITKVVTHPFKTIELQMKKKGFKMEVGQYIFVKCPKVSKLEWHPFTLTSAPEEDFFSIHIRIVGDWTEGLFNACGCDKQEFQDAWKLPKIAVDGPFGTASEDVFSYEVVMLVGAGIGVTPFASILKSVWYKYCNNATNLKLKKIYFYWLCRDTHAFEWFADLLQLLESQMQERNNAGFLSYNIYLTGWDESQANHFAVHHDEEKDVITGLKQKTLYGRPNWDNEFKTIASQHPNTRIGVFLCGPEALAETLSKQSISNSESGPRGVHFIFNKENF

[19] = biological target: NADPH oxidase 4 (Homo sapiens) (UniProt Q9NPH5); assay: compounds shifting NOX4 Amplex Red fluorescence – cell-based, HEK293-NOX4, tetracycline-induced, NOX inhibitor project, primary screen (AID 1160); settings: HEK293-NOX4, Amplex Red H2O2 fluorescence, 45 min; higher = more signal, called active from +8 up or from −8 down
Sequence of NADPH oxidase 4 (Homo sapiens) (Q9NPH5 whole entry, looked up): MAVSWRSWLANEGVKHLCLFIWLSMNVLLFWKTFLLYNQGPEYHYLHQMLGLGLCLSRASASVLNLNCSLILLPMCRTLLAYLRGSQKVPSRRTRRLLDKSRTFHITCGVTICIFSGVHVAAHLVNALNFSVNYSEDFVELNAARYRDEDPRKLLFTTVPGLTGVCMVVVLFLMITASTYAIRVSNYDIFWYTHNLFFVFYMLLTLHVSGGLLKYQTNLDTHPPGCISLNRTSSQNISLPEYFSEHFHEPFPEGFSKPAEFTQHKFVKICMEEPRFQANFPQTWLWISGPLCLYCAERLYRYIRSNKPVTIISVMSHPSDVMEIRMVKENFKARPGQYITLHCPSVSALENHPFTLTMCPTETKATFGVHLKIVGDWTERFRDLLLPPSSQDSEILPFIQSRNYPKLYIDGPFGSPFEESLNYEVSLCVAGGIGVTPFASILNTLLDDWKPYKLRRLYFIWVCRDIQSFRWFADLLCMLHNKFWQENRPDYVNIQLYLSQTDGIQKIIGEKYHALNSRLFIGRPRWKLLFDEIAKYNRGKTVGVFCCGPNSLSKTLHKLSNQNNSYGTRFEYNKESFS

[20] = biological target: NADPH oxidase 5 (Homo sapiens) (UniProt Q96PH1); assay: compounds shifting NOX5 Amplex Red fluorescence – cell-based, HEK293-NOX5, NOX inhibitor project, primary screen (AID 1161); settings: HEK293-NOX5, ionomycin, 45 min, higher = more signal
Sequence of NADPH oxidase 5 (Homo sapiens) (Q96PH1 whole entry, looked up): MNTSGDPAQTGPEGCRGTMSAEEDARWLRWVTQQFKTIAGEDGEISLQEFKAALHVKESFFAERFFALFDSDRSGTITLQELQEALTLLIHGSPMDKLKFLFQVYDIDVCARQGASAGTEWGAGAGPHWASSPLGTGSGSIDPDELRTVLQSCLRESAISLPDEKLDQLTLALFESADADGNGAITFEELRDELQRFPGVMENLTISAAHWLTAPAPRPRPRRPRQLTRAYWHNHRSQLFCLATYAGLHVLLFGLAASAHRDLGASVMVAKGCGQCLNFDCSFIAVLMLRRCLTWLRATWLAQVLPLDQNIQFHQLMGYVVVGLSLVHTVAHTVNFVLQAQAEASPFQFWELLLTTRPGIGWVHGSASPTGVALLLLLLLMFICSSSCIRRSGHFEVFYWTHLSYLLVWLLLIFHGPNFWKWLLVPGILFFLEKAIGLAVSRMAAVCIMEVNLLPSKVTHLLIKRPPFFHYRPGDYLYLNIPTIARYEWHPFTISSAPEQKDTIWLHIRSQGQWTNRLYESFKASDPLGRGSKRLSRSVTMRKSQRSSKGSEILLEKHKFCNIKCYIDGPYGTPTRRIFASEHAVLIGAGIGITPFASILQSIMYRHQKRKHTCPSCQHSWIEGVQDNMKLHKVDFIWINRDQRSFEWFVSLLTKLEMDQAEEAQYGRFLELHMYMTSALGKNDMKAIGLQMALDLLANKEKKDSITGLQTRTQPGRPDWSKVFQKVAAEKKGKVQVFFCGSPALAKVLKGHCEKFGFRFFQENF

SMILES	composite z-score [1]	z-score [2]	z-score [3]	z-score [4]	z-score [5]	composite z-score [6]	composite z-score [7]	composite z-score (Torsin-1A (Homo sapiens) [8])	composite z-score (Torsin-1A (Homo sapiens) [9])	composite z-score [10]	z-score [11]	composite z-score [12]	z-score [13]	z-score [14]	z-score [15]	z-score [16]	z-score [17]	z-score [18]	z-score [19]	z-score [20]
CCOC(=O)[C@H](CC(C)C)NC(=O)CCC1CC(OC(=O)NCc2cccc3ccccc23)CC2(CCCC(COC(=O)NCCOc3ccccc3)O2)O1 (stereo not given in full)	0.746	-0.248 (inactive)	-0.477 (inactive)	-0.526 (inactive)	-0.519 (inactive)	0.628	0.0248	0.236	0.117	0.805	0.288 (inactive)	-0.372	-1.67 (inactive)	-0.658 (inactive)	-2.05 (inactive)	-0.391 (inactive)	-0.305	0.711 (inactive)	0.635 (inactive)	0.534
CCC=CCCC(OC(=O)c1ccc(Br)cc1)C1=CCCCC1=O (stereo not given)	-0.0451	-1.29 (inactive)	1.45 (inactive)	-0.158 (inactive)	3.09 (inactive)	0.148	-0.195	1.08	1.87	1.46	-0.686 (inactive)	-0.3	3.4 (inactive)	0.626 (inactive)	-0.0019 (inactive)	-0.366 (inactive)	0.86	-0.126 (inactive)	-0.534 (inactive)	-3.12
COC(=O)[C@@H]1CC[C@H](C)[C@@H](c2ccc(C)cc2)N1C(=O)c1ccc(C=NOCC[C@@H]2C=C[C@H](OC(C)=O)[C@@H](COC(C)=O)O2)cc1	0.133	-0.689 (inactive)	0.637 (inactive)	4.56 (inactive)	-0.0189 (inactive)	0.342	-0.0477	0.612	0.481	0.681	0.118 (inactive)	-0.111	3.09 (inactive)	0.897 (inactive)	0.533 (inactive)	0.858 (inactive)	-0.994	-1.19 (inactive)	0.605 (inactive)	-0.134
CCOC(=O)[C@H](CC(C)C)NC(=O)CCC1CC(OC(=O)NCc2cccc3ccccc23)CC2(CCCC(COC(=O)NCc3cccc(C(F)(F)F)c3)O2)O1 (stereo not given in full)	-0.0645	-0.0149 (inactive)	-0.658 (inactive)	0.288 (inactive)	-0.274 (inactive)	0.626	-0.0872	0.27	0.261	0.258	0.366 (inactive)	-0.144	-0.406 (inactive)	-0.0787 (inactive)	0.976 (inactive)	0.613 (inactive)	0.273	0.176 (inactive)	0.794 (inactive)	0.259
